In one test the test system is LXRb homodimer (NR concentration 270 nM). The experiment in a line: PBM binding z-score (relative to random genomic background probes); higher = stronger binding; sequences stand for … in GC…GCGATTGACAGCGTAGAATGAAGG
The procedure, abridged: (§1)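 Custom Agilent 4×180K protein-binding microarrays carried double-stranded probes. Their 34-nt variable regions held direct-repeat seeds, single-nucleotide variants, half-site ablations and random human genomic background sequences. Arrays were incubated 1 h with ligand-free nuclear receptor dimers in PBS pH 7.4, 2% milk, 0.02% Triton X-100, 1 mM DTT, 0.2 mg/mL BSA and 0.4 mg/ml salmon testes DNA. Antibodies against each partner (one per run) detected binding, and scanned fluorescence was regression-normalized. Binding z-scores use random background probes as reference.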
The sequence ATCGAAAGATCGTGAGGTGAGTATACAGAAAGGC displayed a PBM binding z-score of -0.374.
On the same count and under the same terms, the value for CCTCGGAGGACCACAGGAGGTCAGAGCTGCCAGA was -0.715.
Still for that read-out and setting: the result for TCGAGTAGGTTACCAATGGGGTATTCAGCTTTCT reads -0.514.
AGAACGAGGGCACGCTGAGATGATAGCAGAGTAG returned a PBM binding z-score of -0.697.
The sequence ATCTCTAAGTAAAGTTCAGTGAAAGATCGATAGA had a PBM binding z-score of 0.906.
On the same count and under the same terms, the result for TCTTGTAGATCAAAAGAGGTTAAGAAAGTGCGCT reads -0.239; that for ATATGTAGGTTAAGGGTCATTCAGGTTGGTTCGC, 1.4.
Still for that read-out and setting: the result for CGAACTAGGTCACTGACAGGACAGTGAATAGTAA reads -0.225; that for CCTACTGGGCCATCACGTCATTGATATCAACGTT, -0.225.
On the same count and under the same terms, the value for ACCATTAGTTGAGACGAGGGCAACCGATAGGTTG was -0.155.
On to TCGAGTAGGTTACCAATGGGGCATTCTGCTTTCT, for which the PBM binding z-score was -0.712.
Same read-out and setting: the result for CAAACTAGGTCAAGAGGTCAATGTCCGCTTCCCG reads 1.58.
The same measure, in the same setting: the value for TAGCCTAGGTCATTCATGGGCCAGTATAGAAAGC was 0.48; that for GCTTACGGGTCAAAGGTAATAGCATGAATAGAAT was 0.154.
Still for that read-out and setting: the value for TTACCAAGGTAAAGGTCGTTGATCCCTCTGTAGA was -0.332; that for TCTTGTAGATCAACAGGGGGTTAAGAAAGATCGA was 8.09; that for CAAACTAGGTCAAGGCCAAAGTCGGTTTGTGCCA was -0.0886.
As for CCAGACAGTTGAGAAGGTAACTCAGCCTCGATTA, the PBM binding z-score is 0.336.

A further test has as its system PPARa:RXRa (NR concentration 270 nM, RXRa partner concentration 90 nM). The test is described as above. Summed up: as §1
Regarding CCAGACAGGAGAGAAGGTAACTCAGCCTCGATTA, the PBM binding z-score is -0.133.
Still for that read-out and setting: the value for CGTCAAAGTTCAAGGTAACGTACCAGAAAGCAGC was 4.79.
TCTAGTTGGTCACGGAAGTCACACACGACGGGTA: the PBM binding z-score was 1.21.
Still for that read-out and setting: the value for ATATGTAGGTTATCGGTTCATTCAGTTTGCGCAT was 3.91; that for CCTAGCAGGCCAATGTGGGTCACTCAAGGCTTGA was 3.33; that for TCATATAGGTAATACAGGTGAAAGTTGGCATCTA was 2.79.
In turn, GCTAGCATGCCATTTGGGTCACTCAATGACGGGC displayed a PBM binding z-score of 1.05.
The same measure, in the same setting: the value for CGTCAAAGTTCAAGGTAACGTTACAGAAAGCAGC was 4.78.
Same read-out and setting: the result for CCTTACGGGTCAAGGTTATAGCACGGGTGGTACG reads 5.02; that for CGAACTAGGGCATCCAGGACAGTGAATACATTGA, 2.12; that for TTATCAAGGTGAAGGTCGTTGATCCCTCTGTAGA, 3.01.
The same measure, in the same setting: the value for CCAGACAGGTGAAATGTAACTCAGTCTGGTACGC was 0.949; that for GATTCAGGGTCAAGGCCAGAGTACGCGTATTGAT was 6.12; that for CGTCCAAGGTCAATGCTAGGTAAGTGAAAGCATT was 5.13.
As to CTCGAAAGGTCGTGCTCAGGTGACTATACCAAAC, the PBM binding z-score came out at 4.97.
Same read-out and setting: the result for GCTGCTAGGTCCGGTTGGTCAGCTAACGGGTACG reads -0.619; that for TTACCAAGGTGAGCTGAGGTCGTTGACCCAACTC, 2.06.
On the same count and under the same terms, the result for TCTATTAGTTGACGGGCAACCGACGAGTCCGTTT reads 0.565.
On the same count and under the same terms, the value for TTACCAAGGTGAACGTCGTTGATCCCTCTGTAGA was 1.99; that for GCTATTAGTCGAAAGGGCAACCGAATGATTCTCG was 1.74.
CCTAGCAGGCTAGGGTCACTCAAGCATTTCGCTT displayed a PBM binding z-score of 3.67.
In turn, CGTCCAAGGTCAAAAGTCAGTGAAGAGATGACGG came in with a PBM binding z-score of 5.14.
The sequence ATCGAAAGATCGTGAGGTGAGTATACAGAAAGGC returned a PBM binding z-score of 0.327.
Same read-out and setting: the value for CCTCGGAGGACCACAGGAGGTCAGAGCTGCCAGA was 1.97; that for TCGAGTAGGTTACCAATGGGGTATTCAGCTTTCT was 0.988.
As for AGAACGAGGGCACGCTGAGATGATAGCAGAGTAG, the PBM binding z-score is 2.1.
On the same count and under the same terms, the result for ATCTCTAAGTAAAGTTCAGTGAAAGATCGATAGA reads 1.66; that for TCTTGTAGATCAAAAGAGGTTAAGAAAGTGCGCT, 1.89.
Consider ATATGTAGGTTAAGGGTCATTCAGGTTGGTTCGC, for which the PBM binding z-score stood at 6.68.
Same read-out and setting: the result for CGAACTAGGTCACTGACAGGACAGTGAATAGTAA reads 4.7.
Same read-out and setting: the result for CCTACTGGGCCATCACGTCATTGATATCAACGTT reads 0.509; that for ACCATTAGTTGAGACGAGGGCAACCGATAGGTTG, 0.553; that for TCGAGTAGGTTACCAATGGGGCATTCTGCTTTCT, 1.33.
The same measure, in the same setting: the result for CAAACTAGGTCAAGAGGTCAATGTCCGCTTCCCG reads 6.11; that for TAGCCTAGGTCATTCATGGGCCAGTATAGAAAGC, 3.38; that for GCTTACGGGTCAAAGGTAATAGCATGAATAGAAT, 6.32.
TTACCAAGGTAAAGGTCGTTGATCCCTCTGTAGA gave a PBM binding z-score of 4.13.
Same read-out and setting: the value for TCTTGTAGATCAACAGGGGGTTAAGAAAGATCGA was 2.75.
On to CAAACTAGGTCAAGGCCAAAGTCGGTTTGTGCCA, for which the PBM binding z-score stood at 4.91.
Still for that read-out and setting: the result for CCAGACAGTTGAGAAGGTAACTCAGCCTCGATTA reads 0.142.

A further test concerns PPARg:RXRa (NR concentration 180 nM, RXRa partner concentration 90 nM). The description is as above. The procedure, abridged: as §1
The sequence CCAGACAGGAGAGAAGGTAACTCAGCCTCGATTA yielded a PBM binding z-score of 0.348.
Same read-out and setting: the result for CGTCAAAGTTCAAGGTAACGTACCAGAAAGCAGC reads 4.38; that for TCTAGTTGGTCACGGAAGTCACACACGACGGGTA, 1.27; that for ATATGTAGGTTATCGGTTCATTCAGTTTGCGCAT, 5.47.
Same read-out and setting: the value for CCTAGCAGGCCAATGTGGGTCACTCAAGGCTTGA was 1.94; that for TCATATAGGTAATACAGGTGAAAGTTGGCATCTA was 3.47.
Still for that read-out and setting: the value for GCTAGCATGCCATTTGGGTCACTCAATGACGGGC was 0.819; that for CGTCAAAGTTCAAGGTAACGTTACAGAAAGCAGC was 4.55.
CCTTACGGGTCAAGGTTATAGCACGGGTGGTACG yielded a PBM binding z-score of 4.65.
Still for that read-out and setting: the result for CGAACTAGGGCATCCAGGACAGTGAATACATTGA reads 3.28.
The same measure, in the same setting: the value for TTATCAAGGTGAAGGTCGTTGATCCCTCTGTAGA was 2.92.
The same measure, in the same setting: the value for CCAGACAGGTGAAATGTAACTCAGTCTGGTACGC was 1.12.
Regarding GATTCAGGGTCAAGGCCAGAGTACGCGTATTGAT, the PBM binding z-score was 6.43.
Turning to CGTCCAAGGTCAATGCTAGGTAAGTGAAAGCATT, the PBM binding z-score was determined as 3.69.
The same measure, in the same setting: the result for CTCGAAAGGTCGTGCTCAGGTGACTATACCAAAC reads 2.84.
The same measure, in the same setting: the result for GCTGCTAGGTCCGGTTGGTCAGCTAACGGGTACG reads -0.571; that for TTACCAAGGTGAGCTGAGGTCGTTGACCCAACTC, 0.441.
The same measure, in the same setting: the value for TCTATTAGTTGACGGGCAACCGACGAGTCCGTTT was 0.00282.
The sequence TTACCAAGGTGAACGTCGTTGATCCCTCTGTAGA returned a PBM binding z-score of 0.984.
On the same count and under the same terms, the result for GCTATTAGTCGAAAGGGCAACCGAATGATTCTCG reads 2.25; that for CCTAGCAGGCTAGGGTCACTCAAGCATTTCGCTT, 0.643.
Same read-out and setting: the value for CGTCCAAGGTCAAAAGTCAGTGAAGAGATGACGG was 5.67; that for ATCGAAAGATCGTGAGGTGAGTATACAGAAAGGC was 0.669.
The same measure, in the same setting: the result for CCTCGGAGGACCACAGGAGGTCAGAGCTGCCAGA reads 0.00464; that for TCGAGTAGGTTACCAATGGGGTATTCAGCTTTCT, 0.229; that for AGAACGAGGGCACGCTGAGATGATAGCAGAGTAG, 2.33.
For ATCTCTAAGTAAAGTTCAGTGAAAGATCGATAGA, the PBM binding z-score worked out at 1.4.
TCTTGTAGATCAAAAGAGGTTAAGAAAGTGCGCT: the PBM binding z-score was -0.0297.
Regarding ATATGTAGGTTAAGGGTCATTCAGGTTGGTTCGC, the PBM binding z-score is 11.5.
Still for that read-out and setting: the value for CGAACTAGGTCACTGACAGGACAGTGAATAGTAA was 7.95; that for CCTACTGGGCCATCACGTCATTGATATCAACGTT was 0.963.
Still for that read-out and setting: the value for ACCATTAGTTGAGACGAGGGCAACCGATAGGTTG was 0.56; that for TCGAGTAGGTTACCAATGGGGCATTCTGCTTTCT was 0.0267; that for CAAACTAGGTCAAGAGGTCAATGTCCGCTTCCCG was 9.5.
Same read-out and setting: the result for TAGCCTAGGTCATTCATGGGCCAGTATAGAAAGC reads 2.02; that for GCTTACGGGTCAAAGGTAATAGCATGAATAGAAT, 9.59; that for TTACCAAGGTAAAGGTCGTTGATCCCTCTGTAGA, 6.84.
In the case of TCTTGTAGATCAACAGGGGGTTAAGAAAGATCGA, the PBM binding z-score worked out at 0.692.
On the same count and under the same terms, the value for CAAACTAGGTCAAGGCCAAAGTCGGTTTGTGCCA was 8.07.
Same read-out and setting: the value for CCAGACAGTTGAGAAGGTAACTCAGCCTCGATTA was 0.175.

The values above are taken from the supplement of paper PMC6555819.
